Assay outcomes (PubChem)
PfHsp40 yeast: rescue of PfHsp40-mediated yeast toxicity. AID 504582. growth rescue, % at 12.5 µM. 340,000 tested, 0.68% active. S. cerevisiae expressing PfHsp40, growth rescue, ATP luminescence; in the data active means growth rescue above about 28%, passing the limit was not always enough;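 further: yeast W303a lacking pdr1 and pdr3 grown in galactose medium; growth measured after three days at 30 °C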
VHR inh abs: DUSP3 (human) phosphatase inhibition | P51452 | recombinant VHR phosphatase, pNPP absorbance | inhibition, % at 13.3 µM | 290,000 tested, 0.52% active; in the data active means inhibition above about 50%
Target sequence (P51452 whole entry, looked up): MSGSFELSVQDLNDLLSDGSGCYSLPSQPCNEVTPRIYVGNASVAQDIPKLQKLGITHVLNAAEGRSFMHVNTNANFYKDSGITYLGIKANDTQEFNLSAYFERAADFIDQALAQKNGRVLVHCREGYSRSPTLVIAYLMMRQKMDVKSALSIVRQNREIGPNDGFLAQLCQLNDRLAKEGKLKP
BH1578 lux ind: quorum light induction in luxS cqsA deficient V. cholerae | activation, % at 18.7 µM | V. cholerae BH1578 lux reporter, luminescence, 6 h | 350,000 tested, 0.16% active; in the data active means activation mostly above about 9.7%, no sharp cut-off
MazEF act: activators of E. coli MazEF toxin-antitoxin RNase. P0AE70. FAM/BHQ RNA-DNA oligo cleavage fluorescence, 5 h. activation, % at 20 µM. 350,000 tested, 0.32% active. AID 504720; in the data active means activation above about 50%
Target sequence (P0AE70 whole entry, looked up): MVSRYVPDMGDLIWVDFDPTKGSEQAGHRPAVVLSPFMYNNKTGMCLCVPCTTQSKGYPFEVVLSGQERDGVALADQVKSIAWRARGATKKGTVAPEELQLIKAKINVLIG
BJeLR lethal: BJeLR cell viability loss | BJeLR (HRASV12) viability, CellTiter-Glo ATP luminescence, 48 h | inhibition, % (concentration not given with the values) | 300,000 tested, 0.17% active; in the data active means inhibition above about 50%
3CLpro inhibitor: SARS-CoV 3CLpro protease inhibition | inhibition, % at 6 µM | P0C6X7 | 290,000 tested, 0.14% active | recombinant SARS-CoV 3CLpro, quenched FRET peptide cleavage; in the data active means inhibition above about 12%
* marks the source's active call; other numbers are inactive results; i = inactive; . = no result given; + = active, no number; ! = not active in a repeat. Rows were chosen to be rich in hits. Some 1.7% of all compounds tested hit in one or more screens of this group.

SMILES | PfHsp40 yeast | VHR inh abs | BH1578 lux ind | MazEF act | BJeLR lethal | 3CLpro inhibitor
Cc1c2cc[n+](CCN3CCCCC3)cc2c(C)c2c1[nH]c1ccc(O)cc12 | 53* | . | i | -15 | . | .
COCCNC(=O)Cn1cc(/C=C2\C(=O)NC(=O)N(c3ccccc3F)C2=O)c2ccccc21 | -1 | 13 | -1 | + | 5 | 3
CCc1ccc(NSc2ccccc2[N+](=O)[O-])cc1 | 46* | -1 | i | -4 | 2 | 1
COc1cc(OC)c(OC)cc1/C=N/Nc1nc2ccccc2[nH]1 | 1 | 6 | 0 | 8 | 2 | -8
CCN=C1S/C(=C\c2sccc2C)C(=O)N1CC | 1 | 26 | 0 | -40 | 1 | 5
Nc1c(C(=O)Nc2ccc(S(=O)(=O)N3CCCC3)cc2)sc2nc3ccc(OC(F)(F)F)cc3cc12 | 1 | -10 | -1 | 402* | -1 | -2
COc1ccc(C(=O)N(C)Cc2ccccn2)cc1OC1CCN(C(C)C)CC1 | -1 | 15 | 1 | -1 | 1 | -2
O=C(COC(=O)c1ccc([N+](=O)[O-])o1)NC1CCCCC1 | 213* | . | i | 4 | . | .
Cc1ccc(Sc2ccc(NC(=O)CCl)cc2)cc1C | 457* | -10 | 0 | -4 | -1 | 0
Cc1ccc(C)c(N/C(N)=N/c2nc(C)cc(C)n2)c1 | -1 | 1 | i | 10 | 9 | 3
CSc1nsc(SCC(=O)Nc2ccc(F)cc2F)n1 | -2 | 6 | 0 | 0 | -5 | 0
O=C(NC(NCc1cccnc1)C(Cl)(Cl)Cl)c1cccc2ccccc12 (configuration not stated) | 2 | 54* | 0 | 2 | 13 | 6
COc1ccc(C(=O)COC(=O)c2c(-c3ccccc3)noc2C)c(OC)c1 | 1 | . | -1 | 67* | 7 | .
CCc1cc(C(=O)Nc2cc(S(=O)(=O)N3CCOCC3)ccc2N2CCN(CC)CC2)sc1C | -2 | . | i | 9 | . | .
COC(=O)Cn1cc(/C=C2\C(=O)NC(=O)N(c3ccc(OC)cc3)C2=O)c2ccccc21 | 0 | 32 | 0 | 111* | 4 | 1
Cc1ccccc1-n1c(SCc2c(C)noc2C)nnc1-c1cccnc1 | -1 | 14 | -1 | 70* | 15 | -3
Cc1ccc(Cl)cc1NC(=O)CNC(=O)N1CC(=O)Nc2ccccc21 | 0 | 57* | -3 | 1 | -1 | 1
Cc1ccc(CC(=O)Nc2nccs2)cc1C | 1 | 58* | 0 | -17 | -3 | 4
COc1ccc(N2CCN(C(=O)c3nn(C)c4c3CS(=O)(=O)c3ccccc3-4)CC2)cc1 | 2 | -4 | i | 6 | 1 | 0
CCN1CCCC1CNC(=O)CCNC(=O)c1cc(OC)c(OC)c(OC)c1 (configuration not stated) | -2 | 3 | -6 | -7 | 9 | 3
COc1ccc2nc(SCC(=O)Nc3nonc3C)[nH]c2c1 | -1 | 3 | 2 | 3 | 17 | 1
Cc1ccc(N/N=C/c2ccncc2)cc1 | 4 | 57* | -1 | 0 | 4 | -4
CCC1CCCCN1CCCNC(=O)c1ccc2nc(N3CCC(C)CC3)sc2c1 (configuration not stated) | 1 | 51* | 0 | 17 | 7 | -7
CCCCC(=O)NC(c1ccc(Cl)cc1Cl)c1ccc2cccnc2c1O (configuration not stated) | -1 | 20 | -2 | 6 | 31 | 7
CC/C(=N\NC(=O)Cc1ccc(Br)cc1)c1cccs1 | 0 | 50* | i | -2 | 3 | 0
SMILES | PfHsp40 yeast | VHR inh abs | BH1578 lux ind | MazEF act | BJeLR lethal | 3CLpro inhibitor
CC(=O)c1c(C)[nH]c(C(=O)OCc2ccc([N+](=O)[O-])cc2)c1C | -1 | 52* | 0 | 1 | 6 | -8
COc1ccc(OC)c(N(CC(=O)NCCSc2ccccc2)S(C)(=O)=O)c1 | 1 | 50* | i | -1 | 4 | 1
CCOC(=O)C1=C2NC(=O)c3ccccc3N2C(=O)C1 | -1 | -2 | i | 132* | -2 | 4
C[C@@H]1O[C@@H](O[C@H]2[C@H](O[C@H]3C[C@]4(C)C(C[C@@H](O)C5C([C@]6(C)CC[C@@H](C(C)(C)O)O6)CC[C@]54C)[C@@]4(C)CC[C@H](O)C(C)(C)C34)O[C@H](CO)[C@@H](O)[C@@H]2O)[C@H](O)[C@H](O)[C@H]1O (some centres not stated) | -1 | . | i | 8 | . | .
CCc1cccc(CC)c1NC(=O)c1cccc(N)c1 | 0 | 56* | 0 | 7 | 0 | -3
Cn1cncc1C#Cc1ccc2cc(CCO)oc(=O)c2c1 | 67* | . | i | 7 | . | .
CSC[C@H]1CN(c2ccccc2)C(=O)[C@@H]1CC(=O)Nc1ccc(Br)cc1 | . | . | 0 | 5 | . | .
C(=N\Nc1nc2ccccc2[nH]1)/c1cccc2nccnc12 | -1 | 8 | 0 | 11 | 18 | -3
COc1ccc(-c2ccc(/C=C3/C(=N)N4C=CSC4=NC3=O)o2)c([N+](=O)[O-])c1 | -2 | 4 | 0 | 445* | -3 | 1
CN(C)CCNC(=O)c1ccc(CS(=O)(=O)c2c(Cl)cccc2Cl)o1 | -1 | 21 | i | 12 | 4 | 0
CCc1cc(=O)oc2c3c(cc(OCC(=O)NCCCn4ccnc4)c12)OC(C)(C)CC3 | 0 | 4 | 0 | 19 | 7 | -3
CC(=O)Nc1ccc(S(=O)(=O)N2c3ccc(F)cc3CCC2C)cc1 (configuration not stated) | 0 | . | -1 | 7 | 32 | .
COc1ccc(OC)c(CNc2ccc(F)c(Cl)c2)c1 | 38* | 11 | i | -1 | 4 | -2
CCCc1cc(=O)oc2c(CNc3ccc(OCC)cc3)c(O)ccc12 | 48* | -3 | -1 | -27 | 8 | 3
CCOc1ccc(Nc2nc3c(c(=O)[nH]2)CCC3)cc1 | 1 | 26 | 13 | -2 | . | 0
CCCCCCC(=O)Nc1nc(C)c(-c2csc(Nc3cc(OC)ccc3OC)n2)s1 | 0 | 127 | -7 | -1 | 3 | 5
CC1=CC(C)(C)N(S(=O)(=O)c2ccc(C)cc2)c2cc(C)ccc21 | 22 | 16 | i | -8 | 55* | 2
CC(C)Cn1c(N)c(C(=O)COC(=O)C2CCCCC2)c(=O)n(C)c1=O | 2 | 7 | i | 7 | -1 | 0
c1ccc(-c2csc(-c3ccncc3)n2)cc1 | -1 | 52* | i | 13 | -1 | -1
CC1CCN(c2nc3ccc(C(=O)NCCCN4CCCCC4)cc3s2)CC1 | 2 | 37 | 0 | 6 | 14 | -5
COCCNC(=O)C1(C)CCCN(C(=O)c2ccc3snnc3c2)C1 (configuration not stated) | . | . | -1 | . | . | .
CN(C(=O)c1cc(COc2ccc(F)cc2Cl)on1)C1CCOC1 (configuration not stated) | . | . | i | 6 | . | .
CCN(CC)S(=O)(=O)c1ccc(C(=O)Oc2coc(CSc3nc(C)cc(C)n3)cc2=O)cc1 | 72* | -5 | i | -1 | 7 | -3
COc1cc(/C=C2/C(=N)N3OC(C)=CC3=NC2=O)ccc1OCCOc1ccc(C)cc1 | 0 | 23 | -1 | 91* | 10 | 1
